Data as given in PubChem BioAssay AID1347426 (Functional Genomics Laboratory (NCATS/FGL), 2020).
The campaign covered roughly 31,000 sequences. About 1,400 (4.5%) were called active. Many of the other results were omitted from the sample, so actives are more common in it than they were. A number with no mark means an inactive call.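 Rule for the calls: active = median seed-adjusted z-score above 1 or below -1; inactive = the rest.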

Experiment: Novel Modifiers of Survival Motor Neuron (SMN) Protein: Gene Identification via Genome-wide siRNA Screen;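 note: luminescence tracks full-length SMN protein made from the SMN2 reporter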
Details: HEK293T SMN2-luciferase reporter, siRNA knockdown, 72 h; actives lie on both sides
From the text: Spinal muscular atrophy (SMA) is the most common neuromuscular autosomal recessive disorder and one of the leading genetic causes of infant death. SMA results from mutations inducing loss of function or deletion in the survival of motor neuron-1 gene (SMN1), leading to deficiency of the survival motor neuron (SMN) protein. Although a second nearly identical gene, SMN2, is retained in humans, its expression primarily produces an aberrantly spliced isoform that is largely unstable and quickly degraded. We performed a genome-wide RNAi screen using a cell-based reporter assay to identify genes and pathways that modulate SMN protein stability. The screen identified over 200 genes that led to the greatest increase or decrease in luciferase expression.
Using HEK293T cells stably expressing a luciferase reporter that combines the promoter and splicing based cassettes in tandem with the major portion of the native SMN2 cDNA with luciferase, we performed a genome-wide RNAi screen to identify modulators of SMN protein levels. Luciferase is expressed when full-length SMN protein is generated with luminescence signal proportional to SMN protein levels. Our luciferase-based reporter assay was used to screen Ambion Silencer Select Human Druggable Genome siRNA library (10418 genes, 3 unique siRNAs per gene) using lipid-based reverse transfection.
Briefly, 1 pmol of each siRNA was spotted to a well of a 384-well plate (Corning, Corning, NY) and 20 microL of serum-free DMEM containing […] of Lipofectamine RNAiMax (Life Technologies, Carlsbad, CA) was then added to each well. Transfected cells were maintained at 37 degrees C in 5% CO2 for 72 hours, 20 microL of ONE-Glo Reagent (Promega) was added to wells for luciferase quantification. Raw luminescence reads were normalized to Ambion(R) Silencer(R) Negative Control #2 siRNA, then log10 transformed. A robust statistical measure of median absolute deviation (MAD) to standardize siRNA activities from each screen. Common Seed Analysis was used to help prioritize clean hits as opposed to those appearing to arise from seed based off-target effects. Candidate modulators were defined as the genes having a MAD score greater than 1.0 or less than -1.0.

Row | Sequence | median seed-adjusted z-score
1 | GCACCAAACUUAGCUACGATT against DIS3L2 | -0.265
2 | GCAAGACAAGUGUCGGGAATT against HSPA6 | 0.364
3 | CCAGGUGUAUUCAAUGGAATT against FMO3 | -0.0769
4 | GCCUCUACCUCUUCGAAAATT against CLEC11A | -1.1 (active)
5 | CAACCACUGUGAGACGAAATT against MFGE8 | 0.0367
6 | GCAUCGGGAAUAAAAUUUATT against LSM2 | -1.48 (active)
7 | CAUCUUCAGUCUGUACAAATT against KIR2DL5B | 1.72 (active)
8 | GAUCCUAAUAUGAAGUUAUTT against FUBP1 | -1.52 (active)
9 | GGGAUGUAAUAACAGCAUUTT against GDE1 | -0.256
10 | GCAAUUCCAUGAUAAGGAATT against MMP20 | 0.0623
11 | UGAGAGCUCUAGAUAUGAATT against ZNF768 | 0.169
12 | CAACAUUGGAAAAUACAGATT against LAP3 | 0.0175
13 | GACAGAAGAUCAAUAUGAATT against ETS2 | 0.636
14 | CAACUGCUAGCUGAACGAATT against ITIH2 | 0.262
15 | GGCCUAACCAUAUGCCUAUTT against SS18 | 0.34
16 | GCUUUACAGAAAGCCGUGATT against STRADB | 0.21
17 | CAUCCGACAUUGAAGUUGATT against B2M | -0.367
18 | GAUCAUCCCUUGUCUCUUUTT against CHRNA6 | 0.21
19 | CGUCAAAAGAGCCCAUAAATT against ENPP5 | -0.0499
20 | CAACGACAGAACUAACAGATT against SENP6 | -1.03 (active)
21 | GAACUAGGAUUUCAUAGCATT against LGR5 | 0
22 | CGGCUAUGACAAGUCAAUATT against PKDREJ | 0.376
23 | AGAUGUGAAGCUCAAAUUATT against ETV7 | -0.00772

Row | Sequence | median seed-adjusted z-score
24 | CUAUCACCUGGACUGUAUATT against RNF11 | -0.365
25 | CAUGUGCAGUACAUCCAUATT against TIMP3 | -1.05 (active)
26 | GAGCUACAUUACUAAGUCATT against ZNF223 | 0.367
27 | CAACUGAUGAGUAUCUAGATT against MRCL3 | -0.00909
28 | CGCCGACUGUCAUGCUUCATT against FCN1 | 0.346
29 | CAGAAUAUAUGACAGGAAATT against YY1 | 1.94 (active)
30 | GGUUCCUUAUUAUAGUCCATT against GPR63 | -0.0154
31 | AAUCACAACUCCUAAAAGATT against POLR2J3 | -5.42 (active)
32 | GGAAGAUUACAACCGAACATT against ARHGEF12 | 0.136
33 | GCACGAAUUUCAGCACCAATT against HOXD1 | 0.144
34 | AUAGUUGACUAUUCUGAAATT against CCL18 | 0.169
35 | CGAGAAGAGGAUUAAAGGATT against HAND1 | 0.161
36 | GAACCACAAGGAGAAGUUUTT against PSMC3 | -0.701
37 | GAGAAGACCUUUAUACGAATT against XPOT | 0.366
38 | CACUAGCAGUUGCAAGUAATT against RAB3GAP2 | 0.0583
39 | GCCUAGAAUUUGUAUCCCATT against ATXN2 | 0
40 | CCAGUACACUUUUGUCUGATT against CDC5L | -0.628
41 | GCACAGAUGAAGCCCGCUUTT against ARL11 | 1 (active)
42 | GACCUGGGCUUAGACAGUUTT against NDUFAB1 | -0.282
43 | AAGCAUAAUUUGUACAGCUTT against NMNAT1 | 0.22
44 | CUUCAGUGCUGAUCAGGUATT against NDUFA2 | -0.694
45 | CAAGCGGACCAGGACCUAUTT against CSDC2 | -0.321
46 | GCAUGAGUGCUAUCAGAUATT against PIPOX | 1.06 (active)

Row | Sequence | median seed-adjusted z-score
47 | AGAGUGGAUUUGUACCAAATT against RAB39B | 0.485
48 | GGUCAUAGGUUUUGGAUCUTT against HIATL1 | 0.327
49 | GUGUUUUUGUAGUUACCUATT against TSEN34 | 0.918
50 | GCUAUUAUCUAAGCACGAATT against ADAMTS20 | 1.44 (active)
51 | GAGUAAACCUCGAAACCGATT against MAP3K13 | -0.121
52 | CAUUGAACGCAGUCCCUUUTT against FLNC | 0.00217
53 | GGAUCUAUCUUAACGACCATT against GAN | -1.07 (active)
54 | GGAUCGCUGUCUCUAACUUTT against RRM1 | -5.51 (active)
55 | CGAGCUACACUGUCCACUUTT against CSGLCA-T | 0.146
56 | UCGUCUUUGUCACCCGAAATT against CCL5 | 0.11
57 | CCAUGACUGUCAAUCGUCATT against GFM1 | -0.0641
58 | CCAUCAACAUCGCCCUGAATT against PLOD1 | 0.481
59 | CAUCCUGUAUAAGUACUAUTT against RNF216 | -0.246
60 | UACUGUCUCUAGUCUUUUUTT against SEC11B | 1.04 (active)
61 | GCAUGAAUGCAACCUGAUUTT against DDX55 | 0.507
62 | GAUUAUACAUAUUUCGCAATT against BRCA2 | 0
63 | GGAGAGACUUUUUACAACUTT against CACNG6 | -0.0499
64 | UACCAGAUCUCAAAAAGAATT against CCR5 | -0.0281
65 | GGGUUGGUGUGAUUGGAGUTT against LOC647743 | -0.203
66 | GUUACUUCCGAAUCCAUGATT against ZNF627 | 0.204
67 | CCAUCACCGUUGAUGACAATT against JAK1 | 0.0199
68 | GCAGAUGACUACAACUUUATT against E2F5 | -0.628
69 | CCACUAGUGAAACAACCAATT against PCLO | -0.734
